Results as given in PubChem BioAssay.
Calls of active or inactive are those of the source.

What was measured:
[1] = tested on: Plasmodium falciparum Sir2 (PF13_0152, Sir2A); assay: pfSir2 binders on small-molecule microarrays, primary screen, biochemical, small-molecule microarray, 635 nm fluorescence (AID 1098); settings: small-molecule microarray binding, fluorescence 635 nm; higher = more signal;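 also: score merges spot fluorescence intensity with its signal-to-noise ratio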
[2] = small-molecule microarray binders of probe aDKK1, primary screen, biochemical, biotinylated probe, 635/667 nm fluorescence (AID 1099); settings: higher = more signal;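 also: score merges 667nm spot fluorescence with signal to noise across triplicate slides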
[3] = small-molecule microarray binders of probe aCHRDL2, primary screen, biochemical, biotinylated probe, 635/667 nm fluorescence (AID 1100); settings: higher = more signal
[4] = splicing luciferase reporter signal modulators, primary screen, spliceosome inhibition project, cell-based, HEK293, splice +/- reporter (AID 1101); settings: luminescence, 24 h, higher = more signal, called active from +8 up or from −8 down;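 also: HEK293 cells carrying a splicing-competent luciferase reporter gene; test concentration not given here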
[5] = molecular target: Fibroblast growth factor 10 (Homo sapiens) (UniProt O15520); assay: FGF10 binders on small-molecule microarrays, primary screen, biochemical, small-molecule microarray, 635 nm fluorescence (AID 1102); settings: FGF10 binding, fluorescence 635 nm, higher = more signal
[6] = tested on: glycogen synthase kinase-3 (GSK3A per assay name; protocol says GSK3B); assay: GSK3 binders on small-molecule microarrays, primary screen, biochemical, small-molecule microarray, 635 nm fluorescence, GSK3A (AID 1103); settings: small-molecule microarray binding, fluorescence 635 nm; higher = more signal; also: the record names both GSK3A and GSK3B
[7] = molecular target: Epidermal growth factor receptor (Homo sapiens) (UniProt P00533); assay: EGFR binders on small-molecule microarrays, primary screen, biochemical, small-molecule microarray, 635 nm fluorescence (AID 1104); settings: EGFR binding, higher = more signal;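 also: score merges 667 nm emission intensity with spot signal to noise over triplicate slides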
[8] = molecular target: Follistatin-related protein 3 (Homo sapiens) (UniProt O95633); assay: FSTL3 binders on small-molecule microarrays, primary screen, biochemical, small-molecule microarray, 635 nm fluorescence (AID 1105); settings: FSTL3 binding, higher = more signal;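 also: score merges emission near 667 nm and signal to noise per printed spot across three slides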
[9] = molecular target: Dickkopf-related protein 1 (Homo sapiens) (UniProt O94907); assay: DKK1 binders on small-molecule microarrays, primary screen, biochemical, small-molecule microarray, 635 nm fluorescence scan (AID 1106); settings: DKK1 binding, higher = more signal;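 also: score merges emission near 667 nm with signal to noise over three replicate slides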
[10] = tested on: Inhibin beta A chain (activin A); assay: INHBA (activin A) binders on microarrays, primary screen, biochemical, small-molecule microarray, 635 nm fluorescence scan (AID 1107); settings: small-molecule microarray binding, higher = more signal;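 also: mouse activin A protein probed at 4.33 µg/mL on printed slides; score merges bound-protein fluorescence near 667 nm with spot signal-to-noise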
[11] = tested on: Human papillomavirus type 1a protein E7 (residues 44-93); assay: HPV1a E7 fragment binders on microarrays, primary screen, biochemical, small-molecule microarray, residues 44-93, 635 nm fluorescence (AID 1108); settings: small-molecule microarray binding, fluorescence 635 nm; higher = more signal;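 also: E7 fragment applied at 1 µg/mL in TBST for 1 h at 4 C; score combines spot fluorescence with its signal to noise ratio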
[12] = modulators of HCV replicon luciferase signal, primary screen, HCV replication inhibitor project, Huh7 cells, luciferase reporter (AID 1109); settings: 48 h, higher = more signal;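 also: huh7 hepatoma cells harbouring a luciferase neomycin HCV replicon reporter; luciferase luminescence as measure of HCV replicon replication; test concentration not given here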
[13] = molecular target: Left-right determination factor 2 (Homo sapiens) (UniProt O00292); assay: LEFTY2 binders on small-molecule microarrays, primary screen, biochemical, small-molecule microarray, 635 nm fluorescence scan (AID 1110); settings: LEFTY2 binding, higher = more signal
[14] = molecular target: Calmodulin-1 (Homo sapiens) (UniProt P0DP23); assay: CALM1 binders on microarrays, EGTA buffer, profiling panel, biochemical, small-molecule microarray, Cy5-labelled CALM1 (AID 1111); settings: Cy5-CALM1 binding fluorescence, higher = more signal;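 also: labelled calmodulin applied in Tris saline Tween buffer holding calcium plus EGTA and DTT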
[15] = molecular target: Calmodulin-1 (Homo sapiens) (UniProt P0DP23); assay: calcium-bound CALM1 binders on microarrays, profiling panel, artefact control for SMM control-protein annotation, biochemical, small-molecule microarray, Cy5-labelled CALM1, plus calcium (AID 1112); settings: Cy5-CALM1 binding fluorescence, higher = more signal;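 also: score merges spot fluorescence with signal to noise from triplicate slides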
[16] = small-molecule microarray binders of probe aWnt5a, primary screen, biochemical, biotinylated probe, 635/667 nm fluorescence (AID 1113); settings: higher = more signal;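 also: score merges 667 nm fluorescence intensity with signal-to-noise per printed feature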
[17] = small-molecule microarray binders of probe aShh, primary screen, biochemical, biotinylated probe, 635/667 nm fluorescence (AID 1114); settings: higher = more signal;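 also: probe is biotin-labelled aShh protein from a stem cell growth factor screen; measures binding of labelled protein to compounds printed on the slide; score merges feature fluorescence at 667 nm with signal-to-noise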
[18] = small-molecule microarray binders of probe aNog, primary screen, biochemical, biotinylated probe, 635/667 nm fluorescence (AID 1115); settings: higher = more signal;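 also: probe is biotinylated aNog protein used at 0.15 µg/mL for 1 h at 4 C; z-score combines 667 nm fluorescence of each spot with its signal to noise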
[19] = molecular target: Torsin-1A-interacting protein 1 (Homo sapiens) (UniProt Q5JTV8); assay: LAP1 binders from COS7 cell lysate, primary screen, small-molecule microarray, 635/667 nm fluorescence (AID 1116); settings: COS7-hLAP1 lysate binding, 635 nm fluorescence, higher = more signal
[20] = molecular target: Alpha-bungarotoxin (Bungarus multicinctus) (UniProt P60615); assay: alpha-bungarotoxin binders on microarray, profiling panel, artefact control for SMM control protein annotation, biochemical, small-molecule microarray, Alexa647 label, 635/667 nm fluorescence (AID 1117); settings: alpha-BTX-A647 binding fluorescence, higher = more signal
Alpha-bungarotoxin (Bungarus multicinctus), sequence (P60615 whole entry, looked up): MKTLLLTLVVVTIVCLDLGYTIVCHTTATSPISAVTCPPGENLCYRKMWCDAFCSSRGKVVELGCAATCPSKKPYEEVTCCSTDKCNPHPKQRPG

Follistatin-related protein 3 (Homo sapiens), sequence (O95633 whole entry, looked up): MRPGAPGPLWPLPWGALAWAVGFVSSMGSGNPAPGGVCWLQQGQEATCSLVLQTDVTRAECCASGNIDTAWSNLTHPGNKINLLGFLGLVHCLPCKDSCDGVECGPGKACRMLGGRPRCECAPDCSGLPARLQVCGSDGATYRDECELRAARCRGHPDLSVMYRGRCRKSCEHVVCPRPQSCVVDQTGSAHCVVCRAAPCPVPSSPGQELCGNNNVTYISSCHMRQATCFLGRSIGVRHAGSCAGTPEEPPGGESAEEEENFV
Epidermal growth factor receptor (Homo sapiens), sequence (P00533 whole entry, looked up): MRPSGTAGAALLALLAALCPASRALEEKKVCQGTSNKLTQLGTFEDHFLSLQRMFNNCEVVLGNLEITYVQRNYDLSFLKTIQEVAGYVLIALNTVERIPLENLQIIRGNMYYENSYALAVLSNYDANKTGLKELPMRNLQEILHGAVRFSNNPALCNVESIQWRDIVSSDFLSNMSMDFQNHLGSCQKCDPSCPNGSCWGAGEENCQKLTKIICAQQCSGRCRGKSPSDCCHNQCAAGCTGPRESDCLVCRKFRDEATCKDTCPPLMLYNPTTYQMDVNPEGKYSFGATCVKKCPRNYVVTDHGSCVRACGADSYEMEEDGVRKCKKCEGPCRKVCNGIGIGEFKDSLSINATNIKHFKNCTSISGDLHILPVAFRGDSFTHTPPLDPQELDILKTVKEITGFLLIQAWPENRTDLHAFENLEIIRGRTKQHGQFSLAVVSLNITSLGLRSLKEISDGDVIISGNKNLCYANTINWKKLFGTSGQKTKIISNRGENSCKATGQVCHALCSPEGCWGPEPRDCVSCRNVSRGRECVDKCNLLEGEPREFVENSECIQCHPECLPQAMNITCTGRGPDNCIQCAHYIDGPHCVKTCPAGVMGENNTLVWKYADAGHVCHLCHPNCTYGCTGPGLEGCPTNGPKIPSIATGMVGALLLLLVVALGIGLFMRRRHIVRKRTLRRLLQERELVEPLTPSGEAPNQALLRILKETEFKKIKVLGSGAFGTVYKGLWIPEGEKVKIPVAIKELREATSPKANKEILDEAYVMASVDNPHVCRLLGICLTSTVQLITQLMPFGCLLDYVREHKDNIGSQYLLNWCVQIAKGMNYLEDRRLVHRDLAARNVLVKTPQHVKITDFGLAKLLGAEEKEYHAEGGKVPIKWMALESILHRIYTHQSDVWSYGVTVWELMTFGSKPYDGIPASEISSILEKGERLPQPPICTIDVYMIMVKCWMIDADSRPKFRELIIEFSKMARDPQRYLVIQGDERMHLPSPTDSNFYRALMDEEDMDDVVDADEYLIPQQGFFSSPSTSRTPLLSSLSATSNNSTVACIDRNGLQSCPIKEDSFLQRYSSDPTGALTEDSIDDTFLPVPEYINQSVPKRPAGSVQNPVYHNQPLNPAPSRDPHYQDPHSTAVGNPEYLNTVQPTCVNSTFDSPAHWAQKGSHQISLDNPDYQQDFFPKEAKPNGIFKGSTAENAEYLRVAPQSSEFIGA
Torsin-1A-interacting protein 1 (Homo sapiens), sequence (Q5JTV8 whole entry, looked up): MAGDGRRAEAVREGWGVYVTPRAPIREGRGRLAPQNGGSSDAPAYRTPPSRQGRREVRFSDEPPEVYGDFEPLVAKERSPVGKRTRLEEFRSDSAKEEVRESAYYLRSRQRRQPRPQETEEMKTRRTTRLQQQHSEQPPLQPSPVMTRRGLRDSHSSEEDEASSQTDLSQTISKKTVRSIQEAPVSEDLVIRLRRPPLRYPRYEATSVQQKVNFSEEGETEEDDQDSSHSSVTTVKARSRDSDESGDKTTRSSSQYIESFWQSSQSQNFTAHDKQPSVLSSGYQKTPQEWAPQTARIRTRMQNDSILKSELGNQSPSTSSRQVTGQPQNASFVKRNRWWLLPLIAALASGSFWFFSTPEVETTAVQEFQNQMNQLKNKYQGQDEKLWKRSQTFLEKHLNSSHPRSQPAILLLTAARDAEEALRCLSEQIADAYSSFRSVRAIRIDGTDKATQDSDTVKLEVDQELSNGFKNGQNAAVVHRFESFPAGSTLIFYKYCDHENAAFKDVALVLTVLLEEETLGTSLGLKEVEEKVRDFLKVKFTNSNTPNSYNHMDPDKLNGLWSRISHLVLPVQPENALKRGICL
Dickkopf-related protein 1 (Homo sapiens), sequence (O94907 whole entry, looked up): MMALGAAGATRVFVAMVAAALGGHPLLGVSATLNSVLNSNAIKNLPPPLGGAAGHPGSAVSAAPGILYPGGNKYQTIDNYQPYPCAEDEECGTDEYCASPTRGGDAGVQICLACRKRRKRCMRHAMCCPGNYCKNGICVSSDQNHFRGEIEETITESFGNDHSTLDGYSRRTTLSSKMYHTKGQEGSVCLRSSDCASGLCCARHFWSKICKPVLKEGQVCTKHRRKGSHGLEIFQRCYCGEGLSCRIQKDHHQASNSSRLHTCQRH
Fibroblast growth factor 10 (Homo sapiens), sequence (O15520 whole entry, looked up): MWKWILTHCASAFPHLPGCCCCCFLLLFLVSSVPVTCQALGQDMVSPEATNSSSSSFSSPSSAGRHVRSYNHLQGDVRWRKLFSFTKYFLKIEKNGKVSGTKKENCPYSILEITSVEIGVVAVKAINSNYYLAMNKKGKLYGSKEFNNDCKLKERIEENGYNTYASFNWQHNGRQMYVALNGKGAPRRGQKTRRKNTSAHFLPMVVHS
Left-right determination factor 2 (Homo sapiens), sequence (O00292 whole entry, looked up): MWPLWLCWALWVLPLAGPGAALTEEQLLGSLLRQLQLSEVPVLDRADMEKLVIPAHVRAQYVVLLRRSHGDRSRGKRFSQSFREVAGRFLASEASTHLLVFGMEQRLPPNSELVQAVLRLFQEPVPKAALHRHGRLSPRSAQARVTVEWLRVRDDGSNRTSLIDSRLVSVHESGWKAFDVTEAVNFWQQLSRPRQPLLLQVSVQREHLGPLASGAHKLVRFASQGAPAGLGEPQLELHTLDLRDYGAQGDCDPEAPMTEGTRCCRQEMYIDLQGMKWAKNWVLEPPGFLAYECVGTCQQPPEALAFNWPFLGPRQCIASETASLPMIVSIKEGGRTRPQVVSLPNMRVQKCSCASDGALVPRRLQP

| Structure (SMILES) | composite z-score [1] | composite z-score [2] | composite z-score [3] | z-score [4] | composite z-score [5] | composite z-score [6] | composite z-score [7] | composite z-score [8] | composite z-score [9] | composite z-score [10] | composite z-score [11] | z-score [12] | composite z-score [13] | composite z-score [14] | composite z-score [15] | composite z-score [16] | composite z-score [17] | composite z-score [18] | composite z-score [19] | composite z-score [20] |
| --- | --- | --- | --- | --- | --- | --- | --- | --- | --- | --- | --- | --- | --- | --- | --- | --- | --- | --- | --- | --- |
| COCCOC(=O)N1C(=O)[C@@]2(c3cc(C#Cc4ccc(OC)cc4)ccc31)[C@H](C(=O)Nc1nc3ccccc3s1)[C@H]1C(=O)O[C@H](c3ccccc3)[C@H](c3ccccc3)N1[C@@H]2c1ccc(OCCO)cc1 | 0.557 | -0.135 | -0.571 | -0.653 (inactive) | 1.37 | 1.28 | 0.654 | 1.38 | 0.901 | 0.0865 | 1.17 | -2.19 | 0.785 | 0.762 | -0.621 | -0.0704 | -0.223 | -0.268 | 0.179 | 1 |
| N#Cc1ccc(C(O)C2C=CC3C(=O)N(c4ccccc4)C(=O)C3N2Nc2ccccc2)cc1 (stereo not given) | 0.592 | 0.759 | 1 | -1.04 (inactive) | 0.913 | -0.0985 | 0.107 | 0.391 | -0.352 | 0.877 | 0.86 | -0.875 | -0.224 | 1.03 | 0.492 | 0.0357 | 0.0815 | 1.09 | 0.747 | 1.1 |
| C=CCN1Cc2ccccc2[C@H]2OC(c3ccc(OCCCO)cc3)=N[C@@]2(CC=C)C1=O | 0.911 | 0.406 | 1.09 | -0.308 (inactive) | 1.4 | 1.28 | 0.901 | 1.42 | 1.67 | 1.39 | 1.46 | -1.74 | 0.725 | 3.19 | 1.43 | -0.0478 | 0.14 | -0.44 | -0.0689 | 1.36 |
| COc1ccc(CCNC(=O)[C@@H]2c3ccccc3C(=O)N(Cc3cc(C(F)(F)F)cc(C(F)(F)F)c3)[C@H]2c2ccc(CO)cc2)cc1 | 1.1 | 0.0172 | 0.716 | -0.082 (inactive) | 0.0696 | -0.331 | -0.358 | -0.272 | -0.594 | -0.167 | 0.867 | -1.06 | -0.31 | 0.0713 | -0.935 | -0.141 | -0.147 | -0.273 | 0.338 | 0.795 |
| COC(=O)Cn1c(C(=O)N(C)C)cc2c1C[C@H]1CN(C(=O)c3ccccc3)[C@@](Cc3ccc(F)cc3)(C(=O)OC)[C@@H]21 | 0.441 | 0.903 | 0.823 | -0.233 (inactive) | 1.33 | -0.367 | 0.404 | 0.139 | -0.0283 | 0.65 | 0.389 | 0.387 | 0.484 | 0.642 | 0.496 | 0.328 | 0.235 | 0.715 | 0.768 | 0.368 |
| CC1CC/C=C\[C@H]2OC34C=CCN(c5ccc(Cl)cc5)C(=O)[C@H]3N(CCCCCO)C(=O)[C@]4(C)C2C(=O)O1 (stereo not given in full) | 0.925 | -0.153 | 0.648 | 0.4 (inactive) | -1.04 | -0.798 | -1.24 | -0.888 | -1.98 | -0.497 | -0.826 | 0.315 | -2.19 | -0.471 | 0.432 | -0.247 | -0.0626 | -0.163 | -0.614 | -1.16 |
| O=C1OCC=C[C@H]2OC34C=CCN(c5ccc(Cl)cc5)C(=O)[C@H]3N(CCO)C(=O)[C@@H]4[C@@H]12 (stereo not given in full) | 0.201 | -0.521 | 0.777 | 0.169 (inactive) | -0.25 | -0.747 | -0.962 | -1.68 | -1.71 | -0.303 | -0.0723 | -0.515 | -0.884 | -0.577 | 0.515 | -0.28 | -0.304 | -0.115 | 0.0143 | -0.003 |
| C=CCC(OC(C)=O)[C@@H]1[C@@H](N(Cc2cc3ccccc3o2)C(=O)c2ccc(C)cc2)c2cc(OCCCO)ccc2N1C(=O)Cc1ccc(OC)cc1 (stereo not given in full) | -0.0682 | -0.199 | 0.33 | -0.669 (inactive) | 0.289 | 0.121 | -0.147 | 0.087 | 0.0807 | 1.01 | -0.098 | -0.169 | -0.0667 | -0.254 | -0.583 | 0.0317 | 0.136 | -0.318 | -0.0471 | 0.203 |
| Cc1ccc(S[C@]2(C(=O)NCC(F)(F)F)CC(=O)N(C3CCCCC3)[C@@H]2c2ccc(CO)cc2I)cc1 | 0.894 | 0.119 | 0.408 | -0.635 (inactive) | 0.919 | 1.24 | 0.395 | 0.914 | 0.133 | 0.469 | 1.42 | -2.3 | 0.394 | 1.01 | -0.077 | -0.122 | 0.184 | -0.422 | 0.958 | 0.587 |
| CC1=C[C@@]2(CO)C(=O)[C@]3(CO3)[C@@H]1[C@H]1[C@]2(C)C=C(CO)C(=O)[C@]12CO2 | 0.451 | 0.0159 | -0.52 | -0.23 (inactive) | 0.302 | 0.296 | 0.33 | 0.951 | 0.241 | 0.421 | 0.122 | -1.61 | 0.351 | -0.163 | -0.0609 | -0.0799 | -0.123 | -0.488 | -0.312 | 0.242 |
| CN1C(=O)C2C=CC(C(O)c3ccc(F)cc3)N(Nc3ccccc3)C2C1=O (stereo not given) | 1.4 | 0.4 | 0.902 | 0.909 (inactive) | 0.0186 | -0.433 | -0.165 | 0.578 | -0.463 | 0.623 | 0.793 | -0.216 | 0.0204 | 0.746 | 0.693 | -0.0165 | -0.412 | -0.305 | 0.635 | 1.62 |
| CN(C)c1ccc(C(O)C2C=CC3C(=O)N(c4ccccc4)C(=O)C3N2Nc2ccc([N+](=O)[O-])cc2)cc1 (stereo not given) | 1.53 | 0.604 | 1.16 | -0.0025 (inactive) | 0.704 | 1.29 | 0.332 | 0.974 | -0.204 | 1.4 | 1.37 | -1.52 | -0.162 | 0.603 | -0.534 | 0.0809 | 0.0697 | 0.638 | 0.926 | 1.46 |
